# From article PMC7862700, “An all-to-all approach to the identification of sequence-specific readers for epigenetic DNA modifications on cytosine”
# Columns and labels:
# Assay in all cases: DAPPL (digital affinity profiling via proximity ligation, sequencing); 10 mM Tris-HCl pH 7.5, 50 mM NaCl, 1 mM DTT, 4% glycerol, room temperature, 30 min; GST-TFs on glutathione beads, 16-mer random dsDNA library, 0.1% formaldehyde crosslink after washing; high values mean tight binding
# FLI1 = molecular target: T1, FLI1 (Homo sapiens, UniProt Q01543 1-452); settings: protein: recombinant; tags: N-terminal GST; dsDNA, one strand shown
# T1 sequence: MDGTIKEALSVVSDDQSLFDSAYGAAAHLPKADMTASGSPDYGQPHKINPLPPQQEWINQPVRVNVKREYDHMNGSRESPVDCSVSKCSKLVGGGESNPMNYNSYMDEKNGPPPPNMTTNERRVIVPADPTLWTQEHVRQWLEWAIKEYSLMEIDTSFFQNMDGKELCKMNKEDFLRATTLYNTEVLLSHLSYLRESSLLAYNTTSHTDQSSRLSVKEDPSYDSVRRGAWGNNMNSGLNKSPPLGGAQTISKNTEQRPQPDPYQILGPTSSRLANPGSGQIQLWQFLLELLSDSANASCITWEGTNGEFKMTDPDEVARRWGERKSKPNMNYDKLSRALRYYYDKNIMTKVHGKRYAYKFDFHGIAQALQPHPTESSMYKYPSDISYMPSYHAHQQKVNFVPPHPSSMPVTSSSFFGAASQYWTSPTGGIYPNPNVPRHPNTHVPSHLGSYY
# Method in brief: (§1)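 Yeast served to express human transcription factors as GST fusions, which were then captured on glutathione beads and labelled with DNA barcodes. Pooled with a tag-only sample, they were incubated with 200 nmole of a 16-mer random double-stranded DNA library for 30 min at room temperature in Tris/NaCl/DTT/glycerol buffer, washed, crosslinked with 0.1% formaldehyde, ligated by proximity, amplified by PCR and sequenced. Dividing each hexamer's read frequency for a factor by its frequency for the tag-only sample gives the binding signal.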
# ELK1 = molecular target: T2, ELK1 (Homo sapiens, UniProt P19419 1-428); settings: protein: recombinant; tags: N-terminal GST; dsDNA, one strand shown
# T2 sequence: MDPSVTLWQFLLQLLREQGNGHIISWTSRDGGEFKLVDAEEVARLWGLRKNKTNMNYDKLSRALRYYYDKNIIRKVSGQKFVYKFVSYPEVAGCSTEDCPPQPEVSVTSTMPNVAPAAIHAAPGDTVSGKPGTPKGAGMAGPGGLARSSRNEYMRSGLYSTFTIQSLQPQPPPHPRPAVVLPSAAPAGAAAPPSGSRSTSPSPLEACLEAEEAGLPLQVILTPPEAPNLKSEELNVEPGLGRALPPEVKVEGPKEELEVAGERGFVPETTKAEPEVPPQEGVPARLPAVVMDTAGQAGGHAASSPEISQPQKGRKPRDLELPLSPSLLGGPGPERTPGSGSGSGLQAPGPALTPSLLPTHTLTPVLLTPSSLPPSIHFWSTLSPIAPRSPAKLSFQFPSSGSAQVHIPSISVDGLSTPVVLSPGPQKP
# Method in brief: as §1
# GABPA = molecular target: T3, GABPA (Homo sapiens, UniProt Q06546 1-454); settings: protein: recombinant; tags: N-terminal GST; dsDNA, one strand shown
# T3 sequence: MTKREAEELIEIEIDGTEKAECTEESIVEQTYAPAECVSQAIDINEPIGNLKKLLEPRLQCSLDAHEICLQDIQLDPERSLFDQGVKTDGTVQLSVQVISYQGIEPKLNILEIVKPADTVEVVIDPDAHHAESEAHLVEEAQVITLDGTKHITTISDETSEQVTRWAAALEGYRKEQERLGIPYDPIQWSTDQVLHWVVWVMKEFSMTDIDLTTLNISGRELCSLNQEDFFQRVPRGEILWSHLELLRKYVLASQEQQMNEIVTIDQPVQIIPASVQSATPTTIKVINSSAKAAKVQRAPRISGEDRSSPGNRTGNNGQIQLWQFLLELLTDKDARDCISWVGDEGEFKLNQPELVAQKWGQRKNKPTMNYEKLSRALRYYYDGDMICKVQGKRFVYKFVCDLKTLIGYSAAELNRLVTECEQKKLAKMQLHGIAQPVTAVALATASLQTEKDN
# Method in brief: as §1
# ERG = molecular target: T4, ERG (Homo sapiens, UniProt P11308 1-479); settings: protein: recombinant; tags: N-terminal GST; dsDNA, one strand shown
# T4 sequence: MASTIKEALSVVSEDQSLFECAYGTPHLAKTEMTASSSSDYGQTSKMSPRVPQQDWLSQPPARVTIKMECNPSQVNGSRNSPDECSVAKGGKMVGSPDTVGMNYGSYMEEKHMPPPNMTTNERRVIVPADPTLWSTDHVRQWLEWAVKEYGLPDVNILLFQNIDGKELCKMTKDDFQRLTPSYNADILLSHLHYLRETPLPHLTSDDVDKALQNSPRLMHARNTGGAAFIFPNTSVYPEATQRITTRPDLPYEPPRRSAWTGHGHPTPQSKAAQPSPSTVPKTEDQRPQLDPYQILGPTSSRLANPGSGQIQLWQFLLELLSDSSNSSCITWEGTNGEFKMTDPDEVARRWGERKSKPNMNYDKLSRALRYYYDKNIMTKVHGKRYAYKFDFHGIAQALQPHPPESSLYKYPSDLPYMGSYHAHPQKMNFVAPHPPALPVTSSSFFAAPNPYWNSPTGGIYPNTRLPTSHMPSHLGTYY
# Method in brief: as §1
# ELF1 = ELF1 (Homo sapiens, UniProt P32519 1-619); settings: protein: recombinant; tags: N-terminal GST; dsDNA, one strand shown
# ELF1, sequence (P32519 whole entry): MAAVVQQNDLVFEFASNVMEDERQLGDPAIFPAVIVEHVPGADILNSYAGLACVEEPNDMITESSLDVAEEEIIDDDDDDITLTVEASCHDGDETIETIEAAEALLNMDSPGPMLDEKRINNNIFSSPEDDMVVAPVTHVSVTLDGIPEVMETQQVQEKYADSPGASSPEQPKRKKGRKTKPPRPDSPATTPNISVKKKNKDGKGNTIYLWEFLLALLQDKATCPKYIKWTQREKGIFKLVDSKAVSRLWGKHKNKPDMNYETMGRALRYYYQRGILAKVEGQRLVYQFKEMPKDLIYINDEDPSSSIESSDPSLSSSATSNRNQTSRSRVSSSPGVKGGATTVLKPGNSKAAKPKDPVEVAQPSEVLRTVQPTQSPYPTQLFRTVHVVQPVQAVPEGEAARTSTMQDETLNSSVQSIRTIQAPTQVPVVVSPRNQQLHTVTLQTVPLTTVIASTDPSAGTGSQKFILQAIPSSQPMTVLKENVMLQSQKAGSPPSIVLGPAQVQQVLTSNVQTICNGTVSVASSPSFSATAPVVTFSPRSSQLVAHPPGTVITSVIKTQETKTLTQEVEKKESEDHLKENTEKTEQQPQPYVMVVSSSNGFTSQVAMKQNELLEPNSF
# Method in brief: as §1
# EHF = molecular target: T5, EHF (Homo sapiens, UniProt Q9NZC4 1-300); settings: protein: recombinant; tags: N-terminal GST; dsDNA, one strand shown
# T5 sequence: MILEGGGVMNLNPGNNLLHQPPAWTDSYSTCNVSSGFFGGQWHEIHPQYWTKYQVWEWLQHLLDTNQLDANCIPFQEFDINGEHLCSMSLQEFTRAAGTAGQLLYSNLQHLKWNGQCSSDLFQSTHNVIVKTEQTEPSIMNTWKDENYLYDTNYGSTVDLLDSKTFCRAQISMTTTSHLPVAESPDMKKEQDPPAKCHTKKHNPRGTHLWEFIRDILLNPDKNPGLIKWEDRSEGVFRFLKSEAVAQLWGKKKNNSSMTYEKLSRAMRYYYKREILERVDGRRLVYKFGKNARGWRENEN
# Method in brief: as §1
# SPI1 = SPI1 (Homo sapiens, UniProt P17947 1-270); settings: protein: recombinant; tags: N-terminal GST; dsDNA, one strand shown
# Method in brief: as §1
# SPIB = SPIB (Homo sapiens, UniProt Q01892 1-262); settings: protein: recombinant; tags: N-terminal GST; dsDNA, one strand shown
# SPIB, sequence (Q01892 whole entry): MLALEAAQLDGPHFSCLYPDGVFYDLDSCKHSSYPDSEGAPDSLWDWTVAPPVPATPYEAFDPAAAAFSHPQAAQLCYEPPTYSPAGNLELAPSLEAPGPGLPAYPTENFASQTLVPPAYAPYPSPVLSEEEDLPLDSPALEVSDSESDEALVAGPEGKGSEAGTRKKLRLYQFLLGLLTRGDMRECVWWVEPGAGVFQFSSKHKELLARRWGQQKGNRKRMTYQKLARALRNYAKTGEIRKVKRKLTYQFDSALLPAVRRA
# Method in brief: as §1
# ELK3 = molecular target: T6, ELK3 (Homo sapiens, UniProt P41970 1-407); settings: protein: recombinant; tags: N-terminal GST; dsDNA, one strand shown
# T6 sequence: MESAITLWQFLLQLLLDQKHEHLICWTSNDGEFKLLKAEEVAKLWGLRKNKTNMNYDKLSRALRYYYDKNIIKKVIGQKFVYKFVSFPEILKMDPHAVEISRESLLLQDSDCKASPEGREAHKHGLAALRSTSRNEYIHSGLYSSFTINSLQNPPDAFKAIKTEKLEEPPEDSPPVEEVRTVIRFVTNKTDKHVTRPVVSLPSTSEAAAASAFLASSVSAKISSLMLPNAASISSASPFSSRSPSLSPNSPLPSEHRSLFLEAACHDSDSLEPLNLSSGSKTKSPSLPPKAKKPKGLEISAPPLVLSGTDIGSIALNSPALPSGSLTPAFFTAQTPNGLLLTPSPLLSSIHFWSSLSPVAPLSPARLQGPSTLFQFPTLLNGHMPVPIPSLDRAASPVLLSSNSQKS
# Method in brief: as §1
# FEV = molecular target: T7, FEV (Homo sapiens, UniProt Q99581 1-238); settings: protein: recombinant; tags: N-terminal GST; dsDNA, one strand shown
# T7 sequence: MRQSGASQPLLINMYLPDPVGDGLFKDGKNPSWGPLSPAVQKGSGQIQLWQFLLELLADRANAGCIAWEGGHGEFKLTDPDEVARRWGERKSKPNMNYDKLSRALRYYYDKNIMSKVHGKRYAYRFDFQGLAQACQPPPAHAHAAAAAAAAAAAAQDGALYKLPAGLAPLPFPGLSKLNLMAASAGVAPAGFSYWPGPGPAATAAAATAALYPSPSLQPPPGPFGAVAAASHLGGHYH
# Method in brief: as §1
# ETV5 = ETV5 (Homo sapiens, UniProt P41161 1-510); settings: protein: recombinant; tags: N-terminal GST; dsDNA, one strand shown
# ETV5, sequence (P41161 whole entry): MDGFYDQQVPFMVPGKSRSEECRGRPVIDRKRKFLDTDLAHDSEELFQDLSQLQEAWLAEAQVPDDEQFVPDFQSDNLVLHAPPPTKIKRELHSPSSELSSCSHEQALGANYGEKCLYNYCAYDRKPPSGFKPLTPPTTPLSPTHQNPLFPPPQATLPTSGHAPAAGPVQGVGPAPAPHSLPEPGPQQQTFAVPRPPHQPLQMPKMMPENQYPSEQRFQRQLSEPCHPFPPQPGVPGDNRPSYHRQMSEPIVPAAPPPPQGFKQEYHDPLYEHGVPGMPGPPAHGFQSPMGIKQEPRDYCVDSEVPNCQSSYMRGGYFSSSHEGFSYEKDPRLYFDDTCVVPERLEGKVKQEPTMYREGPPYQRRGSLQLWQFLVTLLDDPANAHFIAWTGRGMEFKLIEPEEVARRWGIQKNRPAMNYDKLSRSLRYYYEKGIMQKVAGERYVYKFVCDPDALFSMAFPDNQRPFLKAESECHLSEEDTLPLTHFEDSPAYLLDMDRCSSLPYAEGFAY
# Method in brief: as §1
# HSF1 = HSF1 (Homo sapiens, UniProt Q00613 1-529); settings: protein: recombinant; tags: N-terminal GST; chain copies: 3; dsDNA, one strand shown
# HSF1, sequence (Q00613 whole entry): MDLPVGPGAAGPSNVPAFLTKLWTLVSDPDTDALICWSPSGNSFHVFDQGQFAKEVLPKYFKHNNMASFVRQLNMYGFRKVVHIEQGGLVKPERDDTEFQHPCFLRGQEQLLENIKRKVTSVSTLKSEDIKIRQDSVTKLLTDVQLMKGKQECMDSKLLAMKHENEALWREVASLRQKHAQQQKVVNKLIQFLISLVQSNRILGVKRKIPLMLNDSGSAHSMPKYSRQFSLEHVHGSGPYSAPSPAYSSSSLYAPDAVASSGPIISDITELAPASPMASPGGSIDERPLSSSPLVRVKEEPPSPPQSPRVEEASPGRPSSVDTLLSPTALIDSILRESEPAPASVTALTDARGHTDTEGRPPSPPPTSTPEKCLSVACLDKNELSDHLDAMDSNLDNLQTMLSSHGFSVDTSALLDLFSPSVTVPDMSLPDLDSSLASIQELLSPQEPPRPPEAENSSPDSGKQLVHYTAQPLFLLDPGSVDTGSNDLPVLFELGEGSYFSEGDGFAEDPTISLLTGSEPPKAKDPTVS
# Method in brief: as §1
# SPIC = molecular target: T8, SPIC (Homo sapiens, UniProt Q8N5J4 1-248); settings: protein: recombinant; tags: N-terminal GST; dsDNA, one strand shown
# T8 sequence: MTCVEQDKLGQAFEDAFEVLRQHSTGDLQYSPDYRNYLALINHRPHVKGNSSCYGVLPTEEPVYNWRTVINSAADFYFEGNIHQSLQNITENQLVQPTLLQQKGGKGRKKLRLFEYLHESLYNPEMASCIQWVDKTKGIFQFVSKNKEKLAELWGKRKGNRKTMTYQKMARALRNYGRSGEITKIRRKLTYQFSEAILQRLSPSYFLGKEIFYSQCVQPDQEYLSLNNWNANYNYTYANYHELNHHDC
# Method in brief: as §1
# ELF4 = ELF4 (Homo sapiens, UniProt Q99607 1-663); settings: protein: recombinant; tags: N-terminal GST; dsDNA, one strand shown
# ELF4, sequence (Q99607 whole entry): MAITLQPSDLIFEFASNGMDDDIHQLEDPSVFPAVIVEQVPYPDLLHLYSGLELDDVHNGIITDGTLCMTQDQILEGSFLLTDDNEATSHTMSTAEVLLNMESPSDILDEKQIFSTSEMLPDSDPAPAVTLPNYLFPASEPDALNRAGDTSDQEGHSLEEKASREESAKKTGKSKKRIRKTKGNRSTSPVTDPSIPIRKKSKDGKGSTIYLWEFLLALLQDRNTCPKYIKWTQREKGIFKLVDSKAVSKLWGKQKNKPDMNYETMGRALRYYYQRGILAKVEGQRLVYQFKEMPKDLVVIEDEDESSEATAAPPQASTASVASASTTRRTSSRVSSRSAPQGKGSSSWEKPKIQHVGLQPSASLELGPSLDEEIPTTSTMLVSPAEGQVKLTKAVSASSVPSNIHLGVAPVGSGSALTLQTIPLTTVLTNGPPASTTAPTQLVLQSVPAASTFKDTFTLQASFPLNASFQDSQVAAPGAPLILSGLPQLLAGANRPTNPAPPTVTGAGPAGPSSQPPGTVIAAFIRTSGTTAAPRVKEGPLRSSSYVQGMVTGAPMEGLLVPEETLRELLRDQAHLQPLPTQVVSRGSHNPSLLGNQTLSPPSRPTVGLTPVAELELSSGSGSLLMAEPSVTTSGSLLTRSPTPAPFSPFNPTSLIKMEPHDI
# Method in brief: as §1
# ELK4 = molecular target: T9, ELK4 (Homo sapiens, UniProt P28324-2 1-405); settings: protein: recombinant; tags: N-terminal GST; dsDNA, one strand shown
# T9 sequence: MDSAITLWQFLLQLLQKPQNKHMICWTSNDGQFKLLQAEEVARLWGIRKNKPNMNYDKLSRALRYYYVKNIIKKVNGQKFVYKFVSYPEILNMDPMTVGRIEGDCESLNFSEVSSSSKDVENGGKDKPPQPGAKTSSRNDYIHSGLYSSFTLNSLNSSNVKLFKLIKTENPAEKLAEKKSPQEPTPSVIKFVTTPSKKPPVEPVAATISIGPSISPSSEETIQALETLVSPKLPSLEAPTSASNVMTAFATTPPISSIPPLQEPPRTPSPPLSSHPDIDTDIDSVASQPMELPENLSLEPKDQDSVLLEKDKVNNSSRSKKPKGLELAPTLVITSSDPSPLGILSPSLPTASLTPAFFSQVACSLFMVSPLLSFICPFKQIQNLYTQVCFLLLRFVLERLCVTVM
# Method in brief: as §1
# ETV2 = molecular target: T10, ETV2 (Homo sapiens, UniProt O00321 1-342); settings: protein: recombinant; tags: N-terminal GST; dsDNA, one strand shown
# T10 sequence: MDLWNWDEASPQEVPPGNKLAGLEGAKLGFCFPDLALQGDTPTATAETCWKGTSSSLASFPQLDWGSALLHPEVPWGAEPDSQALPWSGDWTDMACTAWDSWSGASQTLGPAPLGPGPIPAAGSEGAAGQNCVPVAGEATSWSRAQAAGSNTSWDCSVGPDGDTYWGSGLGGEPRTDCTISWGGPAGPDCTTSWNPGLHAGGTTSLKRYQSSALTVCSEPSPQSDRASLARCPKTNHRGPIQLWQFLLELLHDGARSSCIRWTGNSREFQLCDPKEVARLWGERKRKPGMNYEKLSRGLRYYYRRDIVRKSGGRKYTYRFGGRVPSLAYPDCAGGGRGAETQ
# Method in brief: as §1
# ELF3 = molecular target: T11, ELF3 (Homo sapiens, UniProt P78545 1-371); settings: protein: recombinant; tags: N-terminal GST; dsDNA, one strand shown
# T11 sequence: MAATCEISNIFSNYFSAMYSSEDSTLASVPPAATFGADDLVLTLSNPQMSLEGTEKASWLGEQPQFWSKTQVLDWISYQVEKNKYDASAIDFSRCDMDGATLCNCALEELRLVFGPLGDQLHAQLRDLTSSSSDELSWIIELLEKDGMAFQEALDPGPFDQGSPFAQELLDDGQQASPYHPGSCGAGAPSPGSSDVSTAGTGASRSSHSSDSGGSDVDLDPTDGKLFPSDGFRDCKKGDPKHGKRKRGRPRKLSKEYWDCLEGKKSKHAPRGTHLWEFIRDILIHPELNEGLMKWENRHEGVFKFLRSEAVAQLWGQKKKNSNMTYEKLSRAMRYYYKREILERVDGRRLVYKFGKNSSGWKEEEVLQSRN
# Method in brief: as §1
# CRX = CRX (Homo sapiens, UniProt O43186 1-299); settings: protein: recombinant; tags: N-terminal GST; dsDNA, one strand shown
# CRX, sequence (O43186 whole entry): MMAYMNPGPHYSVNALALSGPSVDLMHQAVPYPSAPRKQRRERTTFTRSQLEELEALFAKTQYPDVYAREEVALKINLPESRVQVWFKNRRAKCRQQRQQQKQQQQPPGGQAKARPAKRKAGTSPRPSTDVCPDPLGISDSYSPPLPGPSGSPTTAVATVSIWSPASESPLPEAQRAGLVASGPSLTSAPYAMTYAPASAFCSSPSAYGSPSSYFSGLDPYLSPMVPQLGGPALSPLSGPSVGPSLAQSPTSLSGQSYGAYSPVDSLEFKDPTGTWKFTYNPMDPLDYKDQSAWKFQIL
# Method in brief: as §1
# ETV1 = ETV1 (Homo sapiens, UniProt P50549 1-477); settings: protein: recombinant; tags: N-terminal GST; dsDNA, one strand shown
# ETV1, sequence (P50549 whole entry): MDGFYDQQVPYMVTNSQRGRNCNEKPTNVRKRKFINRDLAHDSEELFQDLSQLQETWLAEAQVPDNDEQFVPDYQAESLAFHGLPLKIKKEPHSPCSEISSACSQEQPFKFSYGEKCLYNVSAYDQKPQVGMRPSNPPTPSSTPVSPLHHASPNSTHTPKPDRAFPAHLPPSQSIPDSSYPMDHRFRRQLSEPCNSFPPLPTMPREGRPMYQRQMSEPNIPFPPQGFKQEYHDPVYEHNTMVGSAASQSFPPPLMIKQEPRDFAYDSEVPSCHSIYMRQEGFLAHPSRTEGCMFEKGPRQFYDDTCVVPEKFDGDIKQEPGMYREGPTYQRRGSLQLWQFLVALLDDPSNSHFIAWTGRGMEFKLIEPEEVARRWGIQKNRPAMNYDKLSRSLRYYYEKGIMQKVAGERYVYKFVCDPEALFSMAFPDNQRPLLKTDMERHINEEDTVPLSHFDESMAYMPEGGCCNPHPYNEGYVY
# Method in brief: as §1
sequence,measurement,setting,value
ACTACT,binding signal,FLI1,"1.28 fold enrichment (6-mer frequency, TF over GST control)"
same,binding signal,ELK1,"1.25 fold enrichment (6-mer frequency, TF over GST control)"
same,binding signal,GABPA,"1.28 fold enrichment (6-mer frequency, TF over GST control)"
same,binding signal,ERG,"1.28 fold enrichment (6-mer frequency, TF over GST control)"
same,binding signal,ELF1,"1.32 fold enrichment (6-mer frequency, TF over GST control)"
same,binding signal,EHF,"1.34 fold enrichment (6-mer frequency, TF over GST control)"
same,binding signal,SPI1,"1.29 fold enrichment (6-mer frequency, TF over GST control)"
same,binding signal,SPIB,"1.34 fold enrichment (6-mer frequency, TF over GST control)"
same,binding signal,ELK3,"1.31 fold enrichment (6-mer frequency, TF over GST control)"
same,binding signal,FEV,"1.3 fold enrichment (6-mer frequency, TF over GST control)"
same,binding signal,ETV5,"1.19 fold enrichment (6-mer frequency, TF over GST control)"
same,binding signal,HSF1,"1.12 fold enrichment (6-mer frequency, TF over GST control)"
same,binding signal,SPIC,"1.26 fold enrichment (6-mer frequency, TF over GST control)"
same,binding signal,ELF4,"1.22 fold enrichment (6-mer frequency, TF over GST control)"
same,binding signal,ELK4,"1.36 fold enrichment (6-mer frequency, TF over GST control)"
same,binding signal,ETV2,"1.44 fold enrichment (6-mer frequency, TF over GST control)"
same,binding signal,ELF3,"1.24 fold enrichment (6-mer frequency, TF over GST control)"
same,binding signal,CRX,"1.11 fold enrichment (6-mer frequency, TF over GST control)"
same,binding signal,ETV1,"1.14 fold enrichment (6-mer frequency, TF over GST control)"
